NS1 function inh: blocks influenza NS1 protein function; Potency, µM (doses to about 46.1 µM); hit rate 0.4% among 270,000; AID 2326; further: actives are rising curves; nearly all actives have a fitted effect of over 50% in size
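Read-out: OD600 growth recovery of NS1-expressing budding yeast. Cells grown overnight at 30C in -URA glucose medium, washed, resuspended and diluted 1:100 in 2% galactose assay medium, pH 6.0. Same strain lacking NS1 served as positive control.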
Cycloheximide cs: affects cycloheximide protein synthesis inhibition readout, counter-screen; cell reporter, cycloheximide protein synthesis inhibition counterscreen; max response, %; hit rate 12% among 300,000; in the data active means max response mostly above about 13%, no sharp cut-off; inactive means mostly below about 14%; further: read at 38.3 µM for the half of the compounds with a filed dose
SARS PLpro yeast: SARS-CoV PLP inhibition in yeast; S. cerevisiae expressing SARS-CoV PLpro, growth rescue; Potency, µM (titrated, usually from 32.9 µM), usual class: activators; hit rate 0.19% among 330,000; further: nearly all actives have a fitted effect of over 55% in size
Shiga toxin inh: inhibitors of Shiga toxin in Vero cells. AID 2315. Vero cells, Shiga toxin protein synthesis inhibition reporter. hit rate 9.2% among 290,000. inhibition, % at 38.7 µM; in the data active means inhibition mostly above about 28%, no sharp cut-off; inactive means mostly below about 43%
Of the large screens only hits and unclear results are named; the others gave an inactive call; ! = a repeat was not active. Compounds with a hit are over-represented: about 12% of the library has one in this group of screens. Unless noted, the call rests on the fitted dose curve.

COC(=O)c1ccc(N=Nc2ccccc2)cc1	Cycloheximide cs 32.1, Shiga toxin inh 79.4 (no result: NS1 function inh)
CCC(=O)N(Cc1ccco1)c1nc(C(=O)Nc2ccc(Cl)cc2)c(C)s1	Cycloheximide cs 33, Shiga toxin inh 54
O=C1NC(=Nc2ccccc2)/C(=C/c2ccco2)S1	none
Cc1ccnc2nc(NC(=O)c3ccco3)nn12	Cycloheximide cs 25.7, Shiga toxin inh 47.8
CCOc1ccc(NC(=O)NC2CCS(=O)(=O)C2)cc1 (stereo not drawn)	none
Cc1cccc(Cn2nc(C(C)(C)C)cc2C(=O)Nc2ccc(F)cc2)c1	Cycloheximide cs 18
C[C@H](Cc1ccccc1)Nc1ncnc2c1ncn2[C@@H]1O[C@H](CO)[C@H](O)[C@H]1O	none (no result: Cycloheximide cs, SARS PLpro yeast, Shiga toxin inh)
CCOC(=O)C(NC(C)=O)(Nc1ccc(S(=O)(=O)Nc2cc(C)nc(C)n2)cc1)C(F)(F)F (stereo not drawn)	none
CC(=O)Oc1ccc(C(=O)[C@H]2[C@H]3C(=O)N(c4ccccc4)C(=O)[C@H]3[C@@H]3C=CC=NN32)cc1	NS1 function inh inconclusive
Cc1cc(NC(=O)Nc2ccccc2F)ccc1Br	Cycloheximide cs 55, Shiga toxin inh 77
O=C(c1ccc(N2CCC3(CC2)OCCO3)c([N+](=O)[O-])c1)N1CCOCC1	Cycloheximide cs 21.5, Shiga toxin inh 68.9 (no result: NS1 function inh)
CC1Cc2ccccc2N1C(=O)CN(C)CC(=O)Nc1ccc(OC(F)(F)F)cc1 (stereo not drawn)	none (no result: NS1 function inh, Cycloheximide cs, Shiga toxin inh)
Cc1ccc(C(=O)NC(=S)N(C)C2CCCCC2)cc1	Cycloheximide cs 50, Shiga toxin inh 126
CC(C)(C)OC(=O)N/N=C\c1ccc[nH]1	Cycloheximide cs 41.2, Shiga toxin inh 57.7 (no result: NS1 function inh)
Cn1cccc1C1CCCN1CC(=O)Nc1ccc(F)c(F)c1F (stereo not drawn)	none (no result: NS1 function inh, Cycloheximide cs, Shiga toxin inh)
CCOC(=O)Cc1cnc(NC(=O)c2ccccc2)s1	Cycloheximide cs 53, Shiga toxin inh 91
COc1ccc(Cl)cc1NC(=O)Nc1cnccn1	none
COc1ccc(/C=N/N2CCN(C)CC2)cc1O	none
OC1CCCN(c2c3c(nc4cc(-c5cccc(F)c5)nn24)CCCC3)C1 (stereo not drawn)	Cycloheximide cs 57, Shiga toxin inh 80
CC(NS(=O)(=O)c1ccc(Cl)c(Cl)c1)C(=O)OCC(=O)Nc1ccc2c(c1)OCO2 (stereo not drawn)	none
CC[C@@]1(O)C(=O)OCc2c1cc1n(c2=O)Cc2cc3c(N)cccc3nc2-1	none
O=C(CCn1cnc(-c2ccccc2)c1-c1ccccc1)N/N=C/c1ccc(O)cc1	none
Cc1cc(C)cc(N2CC(C(=O)OCC(=O)Nc3cc(C)on3)CC2=O)c1 (stereo not drawn)	none
Cc1cccc(Nc2nc(-c3cccs3)cs2)n1	Cycloheximide cs 46, Shiga toxin inh 68
Cc1ccc(NC(=O)c2cc(-c3ccc(C)c(C)c3O)n[nH]2)cc1C	none
CCOc1ccc(NC(=O)CCN2CCCCC2)cc1	none
COc1ccc(/C=C2\CN(Cc3ccccc3)C/C(=C\c3ccc(OC)c(O)c3)C2=O)cc1O	Cycloheximide cs 14
Cc1ccsc1S(=O)(=O)N1CCCC(CCC(=O)NCc2ccccc2F)C1 (stereo not drawn)	none
Cn1nc(C(=O)OCC(=O)Nc2sccc2C(N)=O)c2ccccc2c1=O	none
C/C(N)=C(/C#N)C(=O)COC(=O)c1cc2c(s1)CCCC2	Cycloheximide cs 35, Shiga toxin inh 60
CC(C)(C)CC(=O)Nc1ccc(Nc2ccccc2)cc1	Cycloheximide cs 23.1, Shiga toxin inh 46.6
CCc1ccccc1NC(=O)CCc1c(C)nn(-c2ccc(N3CCOCC3)nn2)c1C	none
CCN(CC)c1nc(-c2cccc(OC)c2O)nc2ccccc12	none
COc1ccc(N2C(=O)[C@@H]3[C@H](C2=O)[C@H](C(=O)c2ccc(OC(C)=O)cc2)N2N=CC=C[C@@H]32)cc1	NS1 function inh inconclusive, Cycloheximide cs 14, Shiga toxin inh 38
Cc1ccc(Nc2nc(N)c([N+](=O)[O-])c(NCCO)n2)cc1C	Cycloheximide cs 27
Cc1ccc(CSc2ccc(-c3ccco3)nn2)cc1	none
NC(=O)c1c(NC(=O)CSc2nnc(-c3ccco3)n2-c2ccccc2)sc2c1CCC2	NS1 function inh 1.41µM
CN(C)c1ccc(NC(=O)c2ccc(Cn3cc([N+](=O)[O-])cn3)cc2)cc1	Cycloheximide cs 50, Shiga toxin inh 108 (no result: NS1 function inh)
Cc1ccc(C(=O)OC(C)C(=O)NC(C)CCc2ccccc2)o1 (stereo not drawn)	none (no result: NS1 function inh, Cycloheximide cs, Shiga toxin inh)
O=C(NN=C1CCCCCC1)c1ccc(Br)o1	Cycloheximide cs 48, Shiga toxin inh 87
Cc1ccc2nc(NCc3ccco3)c(C=NCc3ccco3)c(=O)n2c1	Cycloheximide cs 12
CCn1c(SCC(=O)Nc2ccc3c(c2)OCO3)nc2ccccc21	none
O=C1C2C(c3cccc(/C=C/c4ccccc4)c3)CC=CC2C(c2ccc(C(F)(F)F)cc2)N1Cc1ccccc1 (stereo not drawn)	Shiga toxin inh 54!
COc1cc(/C=N\NC(=O)c2ccccc2F)ccc1Oc1ccc([N+](=O)[O-])cn1	Cycloheximide cs 15.8
O=C(NCc1ccccn1)c1ccc(COc2ccc(Cl)cc2)o1	none
Cc1cc(C(=O)Nc2nc3c(C)cccc3s2)c(C)o1	Cycloheximide cs 19
CCOc1ccc(NS(=O)(=O)c2ccc(C(=O)NCCCN3CCOCC3)cc2)cc1	none
COc1ccc(C(=O)n2nc(C#N)c(C#N)c2N)cc1	none
Cc1cc(N2CCOCC2)nc2ccc(Cl)cc12	Cycloheximide cs 41.0, Shiga toxin inh 61.6
COc1ccc(NC(=O)c2c(C(F)(F)F)nn(C)c2SCc2ccccc2Cl)cc1	none
Clc1ccc(-c2cn3c(n2)-c2ccccc2C3)cc1Cl	Cycloheximide cs 39.5, Shiga toxin inh 63.7
Cc1ccc(N(CC(=O)N2CCCCCC2)S(C)(=O)=O)cc1Cl	none (no result: Shiga toxin inh)
CCSc1nc2c(cnn2-c2ccccc2)c(=O)n1N	Cycloheximide cs 46, Shiga toxin inh 50
COc1cc(C)c(CNc2cccc(C)c2)cc1C	none
Fc1cccc(-c2csc(-c3ccno3)n2)c1	Cycloheximide cs 25.2, Shiga toxin inh 38.1
CN=C1N[C@H](c2ccccc2)N(c2ccccc2)S1	Cycloheximide cs 27 (no result: NS1 function inh, SARS PLpro yeast)
O=C(Nc1cccnc1)Nc1cccc([N+](=O)[O-])c1	none
Cc1cc(=O)cc(C)n1-c1ccccc1N	none
O=C(NCC1COc2ccccc2O1)c1ccc(NC(=O)C2CCCO2)cc1 (stereo not drawn)	Cycloheximide cs 15, SARS PLpro yeast inconclusive, Shiga toxin inh 37
O=C(CSc1n[nH]c(=O)n1C1CC1)c1ccc2c(c1)OCCO2	Cycloheximide cs 37, Shiga toxin inh 57
CCn1c(SCC(=O)Nc2oc(-c3ccccc3)c(-c3ccccc3)c2C#N)nnc1-c1cc(OC)cc(OC)c1	none
CCN(C[C@H]1N[C@@](Cc2ccccc2)(C(=O)OC)[C@H]2C(=O)N(C)C(=O)[C@@H]12)C(=O)C1CCCCC1	none (no result: NS1 function inh, Cycloheximide cs, Shiga toxin inh)
Nc1n[nH]c(N)c1N=Nc1ccccc1F	Cycloheximide cs 17
O=[N+]([O-])c1cc(S(=O)(=O)C(F)(F)F)ccc1NCC1CCCO1 (stereo not drawn)	Shiga toxin inh 32.4
O=C(c1cc2ccccc2o1)c1nc2c(n1O)CCCCC2	Cycloheximide cs 47, SARS PLpro yeast inconclusive, Shiga toxin inh 83
O=C(Cn1cc(C(=O)c2ccccc2)c2ccccc21)NCc1ccco1	Cycloheximide cs 78
COc1ccc(CNc2nc3nc(C)c(Cl)c(C)n3n2)cc1	Cycloheximide cs 35, Shiga toxin inh 56
CCOc1ccc(NC(=O)Nc2cc(C(C)C)ccc2C)cc1	none
COc1ccc(CN2C(=O)CS/C2=N/N=C/c2cccs2)cc1	none

Compound activity deposited in PubChem by National Center for Advancing Translational Sciences (NCATS).
